This note sets out measurements from PubChem BioAssay (NCATS).

Each structure is given as a SMILES string. Unmarked numbers belong to inactive results. Inconclusive results are not listed. The source made the active and inactive calls. Calls come from the whole dose curve; as a rule, active = well fitted curve in the direction sought with a large enough effect; inconclusive = small, poorly fitted or top-dose-only effect, or another doubt; inactive = no such curve, though single readings can be large; an effect the other way counts as inactive or inconclusive.

For experiment [1], the target named is Phospholipid hydroperoxide glutathione peroxidase GPX4 (Homo sapiens) (UniProt P36969). Description: Primary qHTS Assay for Inhibitors of Recombinant Selenoprotein Glutathione Peroxidase 4 (GPX4) (AID 1845192). Note: series mostly up to about 50 µM; % is set by controls: 0 for no effect and ±100 for the full control effect; nearly all actives have a fitted effect of over 65% in size. In outline:
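GR-coupled assay: recombinant GPX4 preincubated 30 min with compound at room temperature; final 200 nM GPX4, 1 mM GSH, 0.5 mM cumene hydroperoxide, 0.5 mM NADPH, 100 nM GR, 0.01% BSA, pH 7.5 Tris. NADPH fluorescence (340/450 nm) read at 0 and 15 min.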
On the technique in general: In qHTS, concentration-response curves come from the screen itself.

Experiment [2] concerns the target Luciferin 4-monooxygenase (Photinus pyralis) (UniProt P08659). As to the kind of experiment: Primary firefly luciferase (FLuc) qHTS assay for identification of artifact compounds. (AID 1845220). Note: nearly all actives have a fitted effect of over 60% in size. The method in brief:
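D-luciferin and ATP (10 uM each, final) in Tris acetate buffer pH 7.6 were incubated with compounds for 15 min at room temperature. The reaction was started with 10 nM Photinus pyralis luciferase and luminescence read after 5 min. Percent inhibition was fitted to a 4-parameter Hill equation.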

The nature of experiment [3]: Primary fluorescence-based thiol-reactive (MSTI) qHTS assay for identification of artifact compounds. (AID 1845221).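 For activity change, negative = thiol reactive: series mostly up to about 54 µM; thiol-reactive compounds lower the probe fluorescence signal.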 Note: nearly all actives have a fitted effect of over 65% in size. Note: potency is the fitted concentration of half-maximal effect. The method in brief:
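qHTS titration of compound; 4 uM MSTI, PBS pH 7.4, 2% DMSO; 1 h RT, dark; fluorescence 525/598 nm; normalized to Acetyl-MSTI and MSTI; 4-parameter Hill fit.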

Chain of Phospholipid hydroperoxide glutathione peroxidase GPX4 (Homo sapiens) (P36969 whole entry, looked up): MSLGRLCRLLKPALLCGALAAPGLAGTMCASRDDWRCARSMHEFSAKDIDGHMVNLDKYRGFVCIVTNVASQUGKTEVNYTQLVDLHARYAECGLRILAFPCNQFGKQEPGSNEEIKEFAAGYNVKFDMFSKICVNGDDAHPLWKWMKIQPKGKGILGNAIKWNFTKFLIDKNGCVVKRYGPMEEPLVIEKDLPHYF

`CN1CCCC1Cc1c[nH]c2ccc(CCS(=O)(=O)c3ccccc3)cc12` (stereo unspecified): the Potency result in experiment [1], in experiment [2] and in experiment [3] was “inactive” each time.
For the compound `Cc1sc(C)c(C(=O)NC2(c3ccc(C(=O)O)cc3)CC2)c1Cc1ccc(C(F)(F)F)cc1`, the Potency entry in experiment [1], in experiment [2] and in experiment [3] was “inactive” each time.
With `C/C=C1/CC2C(=O)Nc3cc(O)c(OC)cc3C(=O)N2C1` (stereo unspecified), the Potency entry in experiment [1] and in experiment [2] was “inactive” each time. For the same compound, in experiment [3], the Potency was 13.1 µM (active).
Take `CC(C)=CCC[C@](C)(O[C@@H]1O[C@H](CO[C@@H]2OC[C@H](O)[C@H](O)[C@H]2O)[C@@H](O)[C@H](O)[C@H]1O)[C@H]1CC[C@]2(C)[C@@H]1[C@H](O)C[C@@H]1[C@@]3(C)CC[C@H](O[C@@H]4O[C@H](CO)[C@@H](O)[C@H](O)[C@H]4O[C@@H]4O[C@H](CO)[C@@H](O)[C@H](O)[C@H]4O)C(C)(C)[C@@H]3CC[C@]12C`: the Potency entry in experiment [1], in experiment [2] and in experiment [3] was “inactive” throughout.
Take `CC1OC(OC2C(OC(=O)[C@]34CCC(C)(C)C[C@H]3C3=CCC5[C@@]6(C)CC[C@H](OC7OC(C(=O)O)C(O)C(O)C7O)C(C)(C)C6CC[C@@]5(C)[C@]3(C)CC4O)OC(CO)C2O)C(O)C(O)C1OC1OCC(O)C(O)C1O` (stereo partly specified): the Potency entry in experiment [1] was “inactive”. The activity change, negative = thiol reactive in experiment [3] was 111% [at 11.5 µM].
With `Cc1cc(-c2nncc3c(C(C)(C)C)c(OCc4ncnn4C)nn23)no1`, the Potency result in experiment [1], in experiment [2] and in experiment [3] was “inactive” in each case.
For `CC1(C)CC=C(c2cnc3ccccc3c2)c2cc(C(=O)Nc3ccc(C(=O)O)cc3)ccc21`, the Potency result in experiment [1], in experiment [2] and in experiment [3] was “inactive” throughout.
As for `COC(O)(CC(C)C)C1Oc2cc(C)[nH]c(=O)c2O1` (stereo unspecified), the Potency result in experiment [1], in experiment [2] and in experiment [3] was “inactive” throughout.
As for `Cc1nnc(-c2sc(NC(=O)[C@H](C(C)C)n3c(=O)[nH]c4ccccc4c3=O)nc2C)o1`, the Potency result in experiment [1], in experiment [2] and in experiment [3] was “inactive” throughout.
